Compounds without any hit were thinned out: in the full panel of roughly 83,000, 20% have a hit.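 Interpretation: 100, growth as untreated; towards 0, rising growth inhibition; 0, no net growth; 0 to -100, cell death. Compounds scoring below 10 were considered active.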 Active and inactive are the calls of the source.

The first assay has as its system NCI-H23 lung. Put plainly: NCI-60 one-dose screen, 48 h (100 = growth as untreated, 0 = no growth, -100 = all killed). The note with it: 10 µM unless noted.
With `COc1nc(Nc2cccc(C(F)(F)F)c2)nc(OC)n1`, the growth is 97.2% (inactive).

For `N#Cc1ccc2nc[nH]c2c1`, the growth was 99.1% (inactive).

Consider `CCN(CC)c1ccc2nc3ccc(N=Nc4ccc(N(C)C)cc4)cc3[n+](-c3ccccc3)c2c1`, for which the growth was -64.9% (active).

As to `CC1(c2ccccc2)CO1` (stereo unspecified), the growth was 108% (inactive).

Turning to `Cc1cc(Cl)cc(Cc2cc(Cl)cc(C)c2O)c1O`, the growth was 0.327% (active).

In the case of `CC1(C)OC2C(CO)OC(n3ccc(=O)[nH]c3=O)C2O1` (stereo unspecified), the growth is 102% (inactive).

For `Nc1ncnc(Nc2ccccc2)n1`, the growth was 101% (inactive).

`CC(C)(C)NCCC(O)c1cc(C(F)(F)F)nc2c(C(F)(F)F)cccc12` (stereo unspecified): the growth was 95.5% (inactive).

On to `CN1CCCN(C(c2ccccc2)c2ccc(Cl)cc2)CC1` (stereo unspecified), for which the growth is 91.4% (inactive).

In the case of `CCOC(C=O)OCC`, the growth was 99% (inactive).

In the case of `C=C1CC2(OC1=O)C(=O)N(C)c1ccc(I)cc12` (stereo unspecified), the growth was -62.6% (active).

On to `C=COC(=O)C(C)(C)C`, for which the growth is 102% (inactive).

`O=C(OCc1ccccc1)n1nnc2ccccc21`: the growth was 115% (inactive).

For `C/C(O)=C(/C=N/C(=S)Nc1ccccc1)C(=O)Nc1ccccc1C`, the growth is 103% (inactive).

`CC(=O)Nc1ccc(/C=C2\SC(=S)N(/C=C(\C(C)=O)C(N)=O)C2=O)cc1`: the growth was 97.5% (inactive).

Consider `CC(C)C1CCC(C)C(O)C1` (stereo unspecified), for which the growth is 110% (inactive).

`CC1(C)CCC(C)(C)NC(=S)N1`: the growth was 100% (inactive).

Regarding `Nc1ccc2ccccc2c1-c1c(N)ccc2ccccc12`, the growth is 41.6% (inactive).

As for `CCOC(OCC)C(=O)c1ccccc1`, the growth was 127% (inactive).

Consider `COc1ccc2c(c1)Nc1ccccc1S2`, for which the growth was 104% (inactive).

As for `C=CC(=O)OC1CCC(C(C)(C)CC)CC1` (stereo unspecified), the growth was 108% (inactive).

On to `CCOC(=O)c1c(C)[nH]c(C)c1C=O`, for which the growth is 98.8% (inactive).

Regarding `CCC12OC(COc3ccccc3)CN1CCN2c1ccccc1` (stereo unspecified), the growth was 98.2% [100 µM] (inactive).

On to `CCOC(=O)N[C@H]1CCc2cc(OC)c(OC)c(OC)c2-c2ccc(SC)c(=O)cc21`, for which the growth was 27.4% (inactive).

`CCCCCCCCCCCCCCCCOc1ccccc1NC(=O)CC(C)=O`: the growth is 111% (inactive).

Take `Cc1nc(C)c(C(=O)O)cc1C(=O)O`: the growth was 101% (inactive).

As to `Nc1ccn(C2CC(N)C(CO)O2)c(=O)n1` (stereo unspecified), the growth was 80.1% (inactive).

Consider `CCCNS(=O)(=O)c1ccc(Cl)cc1`, for which the growth is 104% (inactive).

With `Clc1cccc(Cl)c1CSc1nc2ccccc2n2cccc12`, the growth was 90.6% (inactive).

As to `Cc1cc(C(=O)c2ccccc2)cc(C)c1O`, the growth was 98.2% (inactive).

On to `CSCCC(NC(=O)C(Cl)Cl)C(=O)O` (stereo unspecified), for which the growth is 99% (inactive).

In the case of `CSCC[C@@H]1C(=O)N(C)[C@H](C(C)(C)C)N1C(=O)c1ccccc1`, the growth was 101% (inactive).

On to `ON1CCCC1`, for which the growth was 108% (inactive).

Turning to `CC(C)N(C(=O)c1ccccc1)C(C)C`, the growth was 106% (inactive).

On to `CC(=O)c1cccc(N(C)S(=O)(=O)c2ccc(C)cc2)c1`, for which the growth was 93% (inactive).

For `O=C(Nc1c(Cl)cc(Cl)cc1Cl)ON=C1CCCCC1`, the growth is 104% (inactive).

Take `CCCCCCCCCCC(=O)CCCCCCCCCC`: the growth was 102% (inactive).

Take `Cc1c(-c2ccc(C3CCCCC3)cc2)nc2ccc(F)cc2c1C(=O)O`: the growth is 53.5% (inactive).

Another assay relates to NCI-H226 lung. Described as above. As to conditions: 10 µM unless noted.
Consider `COc1nc(Nc2cccc(C(F)(F)F)c2)nc(OC)n1`, for which the growth was 96.8% (inactive).

Consider `N#Cc1ccc2nc[nH]c2c1`, for which the growth is 90.9% (inactive).

Turning to `CCN(CC)c1ccc2nc3ccc(N=Nc4ccc(N(C)C)cc4)cc3[n+](-c3ccccc3)c2c1`, the growth is -36.9% (active).

Take `CC1(c2ccccc2)CO1` (stereo unspecified): the growth is 109% (inactive).

`Cc1cc(Cl)cc(Cc2cc(Cl)cc(C)c2O)c1O`: the growth is 92.3% (inactive).

Consider `CC1(C)OC2C(CO)OC(n3ccc(=O)[nH]c3=O)C2O1` (stereo unspecified), for which the growth is 98.4% (inactive).

Take `Nc1ncnc(Nc2ccccc2)n1`: the growth was 104% (inactive).

On to `CC(C)(C)NCCC(O)c1cc(C(F)(F)F)nc2c(C(F)(F)F)cccc12` (stereo unspecified), for which the growth was 75.2% (inactive).

In the case of `CN1CCCN(C(c2ccccc2)c2ccc(Cl)cc2)CC1` (stereo unspecified), the growth was 93.9% (inactive).

In the case of `CCOC(C=O)OCC`, the growth was 104% (inactive).

For `C=C1CC2(OC1=O)C(=O)N(C)c1ccc(I)cc12` (stereo unspecified), the growth is -37.3% (active).

`C=COC(=O)C(C)(C)C`: the growth was 109% (inactive).

As for `O=C(OCc1ccccc1)n1nnc2ccccc21`, the growth was 108% (inactive).

In the case of `C/C(O)=C(/C=N/C(=S)Nc1ccccc1)C(=O)Nc1ccccc1C`, the growth was 95.8% (inactive).

Turning to `CC(=O)Nc1ccc(/C=C2\SC(=S)N(/C=C(\C(C)=O)C(N)=O)C2=O)cc1`, the growth is 86.2% (inactive).

Take `CC(C)C1CCC(C)C(O)C1` (stereo unspecified): the growth was 102% (inactive).

In the case of `CC1(C)CCC(C)(C)NC(=S)N1`, the growth is -99.8% (active).

As for `Nc1ccc2ccccc2c1-c1c(N)ccc2ccccc12`, the growth was 73.5% (inactive).

For `CCOC(OCC)C(=O)c1ccccc1`, the growth was 98.9% (inactive).

With `COc1ccc2c(c1)Nc1ccccc1S2`, the growth is 108% (inactive).

For the compound `C=CC(=O)OC1CCC(C(C)(C)CC)CC1` (stereo unspecified), the growth was 106% (inactive).

As for `CCOC(=O)c1c(C)[nH]c(C)c1C=O`, the growth is 99.6% (inactive).

Take `CCC12OC(COc3ccccc3)CN1CCN2c1ccccc1` (stereo unspecified): the growth is 93.8% [100 µM] (inactive).

Consider `CCOC(=O)N[C@H]1CCc2cc(OC)c(OC)c(OC)c2-c2ccc(SC)c(=O)cc21`, for which the growth is -7.68% (active).

`CCCCCCCCCCCCCCCCOc1ccccc1NC(=O)CC(C)=O`: the growth is 105% (inactive).

Turning to `Cc1nc(C)c(C(=O)O)cc1C(=O)O`, the growth is 110% (inactive).

In the case of `Nc1ccn(C2CC(N)C(CO)O2)c(=O)n1` (stereo unspecified), the growth is 85.1% (inactive).

Take `CCCNS(=O)(=O)c1ccc(Cl)cc1`: the growth is 113% (inactive).

As for `Clc1cccc(Cl)c1CSc1nc2ccccc2n2cccc12`, the growth is 99.1% (inactive).

In the case of `Cc1cc(C(=O)c2ccccc2)cc(C)c1O`, the growth was 99.2% (inactive).

`CSCCC(NC(=O)C(Cl)Cl)C(=O)O` (stereo unspecified): the growth is 88.5% (inactive).

Turning to `CSCC[C@@H]1C(=O)N(C)[C@H](C(C)(C)C)N1C(=O)c1ccccc1`, the growth is 102% (inactive).

For the compound `ON1CCCC1`, the growth was 103% (inactive).

Take `CC(C)N(C(=O)c1ccccc1)C(C)C`: the growth is 93.6% (inactive).

Regarding `CC(=O)c1cccc(N(C)S(=O)(=O)c2ccc(C)cc2)c1`, the growth was 95.7% (inactive).

As to `O=C(Nc1c(Cl)cc(Cl)cc1Cl)ON=C1CCCCC1`, the growth was 99.4% (inactive).

Regarding `CCCCCCCCCCC(=O)CCCCCCCCCC`, the growth was 103% (inactive).

On to `Cc1c(-c2ccc(C3CCCCC3)cc2)nc2ccc(F)cc2c1C(=O)O`, for which the growth is 64.1% (inactive).

These data come from PubChem BioAssay (NCI).
